# Values without a mark were called inactive. Results filed as inconclusive are left out. A call without a number means that no potency is given here. Active and inactive are the calls of the source. Unless noted, the call rests on the fitted dose curve.
# Columns and labels:
# [1] = Nuclear factor erythroid 2-related factor 2/antioxidant responsive element (Nrf2/ARE) small molecule agonists: qHTS cell viability counter screen in human keratinocytes (AID 1919968; active means well fitted curve in the direction sought with a large enough effect in the repeat runs; an effect the other way counts as inactive or inconclusive; further: nearly all actives have a fitted effect of over 55% in size)
# Summary of the method: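 Cytotoxicity was multiplexed with the Nrf2/ARE luciferase assay in the same wells. Stably transfected HaCaT keratinocytes were treated with test compounds for 23 h at 37 C. Cell viability was then measured by CellTiter-Fluor fluorescence.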
# [2] = Nuclear factor erythroid 2-related factor 2/antioxidant responsive element (Nrf2/ARE) small molecule agonists: luciferase reporter gene qHTS assay in human keratinocytes (AID 1919969); further: nearly all actives have a fitted effect of over 35% in size
# [3] = biological target: Gonadotropin-releasing hormone receptor (Homo sapiens) (UniProt P30968); assay: Human gonadotropin-releasing hormone receptor (GnRHR) small molecule agonists, calcium flux assay in GnRHR-HEK293 cells (AID 1920063); further: nearly all actives have a fitted effect of over 35% in size
# Summary of the method: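 Agonist activity was measured as intracellular calcium flux in HEK293 cells engineered to stably express human GnRHR. After dye loading for 1 hour at 37 C, compounds in DMSO were added and fluorescence was followed for 3 minutes.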
# [4] = biological target: KiSS-1 receptor (Homo sapiens) (UniProt Q969F8); assay: Human kisspeptin (KISS1R) small molecule agonists, calcium flux assay in KISS1R-HEK293 cells (AID 1920064; active means well fitted curve in the direction sought with a large enough effect in the repeat runs; an effect the other way counts as inactive or inconclusive)
# Summary of the method: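 Agonist activity is monitored as intracellular calcium rise in engineered HEK293 cells carrying human KISS1R. Cells are dye-loaded for 1 h at 37 C before compound addition, and fluorescence is recorded for 3 min.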
# [5] = p53 small molecule agonists, cell-based qHTS assay with rat liver microsomes (AID 1963578)
# Summary of the method: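 Read-out is beta-lactamase reporter fluorescence (LiveBLAzer, 2 h, room temperature, dark) in p53RE-bla cells treated 16 h at 37 C with compound, rat liver microsomes and NADPH, both 0.5 mg/mL final.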
# [6] = p53 small molecule agonists, cell-based qHTS assay with human liver microsomes: qHTS cell viability counter screen (AID 1963579); further: nearly all actives have a fitted effect of over 45% in size
# Summary of the method: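 Cells carrying the p53 response-element beta-lactamase reporter are treated for 16 h at 37 C with test compounds in the presence of human liver microsomes and NADPH (both 0.5 mg/mL final); ATP-based CellTiter-Glo luminescence then reports viability.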
# [7] = p53 small molecule agonists, cell-based qHTS assay with rat liver microsomes: qHTS cell viability counter screen (AID 1963580); further: nearly all actives have a fitted effect of over 45% in size
# Summary of the method: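 Luminescent ATP readout (CellTiter-Glo, 30 min at room temperature) reports viability of p53RE-bla HCT-116 cells after 16 h at 37 C with test compounds under metabolic activation by rat liver microsomes and NADPH at 0.5 mg/mL final each.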
# [8] = p53 small molecule agonists, cell-based qHTS assay: qHTS cell viability counter screen (AID 1963581); further: nearly all actives have a fitted effect of over 45% in size
# Summary of the method: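 Viability was counter-screened in parallel with the p53 agonist reporter by measuring intracellular ATP luminescence in the same HCT-116 p53RE-bla wells after 16 h compound treatment at 37 C.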
# [9] = p53 small molecule agonists, cell-based qHTS assay (AID 1963582; active means well fitted activation curve with a large enough effect in the signal ratio in the repeat runs, not every such curve was filed as active; the % refers to the signal ratio)
# Summary of the method: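 Cells carrying a p53-responsive bla reporter are treated with test compounds for 16 h at 37 C; beta-lactamase activity is then detected with LiveBLAzer B/G FRET substrate after 2 h at room temperature.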
# [10] = biological target: 5-hydroxytryptamine receptor 2A (Homo sapiens) (UniProt P28223); assay: 5-hydroxytryptamine receptor 2A (HTR2A) small molecule antagonists, cell-based qHTS assay (AID 1963586); further: nearly all actives have a fitted effect of over 45% in size
# Summary of the method: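 CHO cells stably expressing human HTR2A were plated for 18 h at 37 C, then loaded with calcium dye for 1 h. Compounds were preincubated 5 min at room temperature before DOI (4 nM solution) was added. Kinetic fluorescence was read for 3 min.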
# [11] = biological target: 5-hydroxytryptamine receptor 2A (Homo sapiens) (UniProt P28223); assay: 5-hydroxytryptamine receptor 2A (HTR2A) small molecule agonists, cell-based qHTS assay (AID 1963587); further: nearly all actives have a fitted effect of over 30% in size
# Summary of the method: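 HTR2A-CHO cells, plated 18 h at 37 C/5% CO2, dye-loaded 1 h at 37 C; compounds in DMSO added by pin tool (agonist mode). Intracellular calcium flux read as kinetic fluorescence on FDSS over 2 min at 1 s intervals.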
# [12] = biological target: Muscarinic acetylcholine receptor M1 (Homo sapiens) (UniProt P11229); assay: Cholinergic receptor muscarinic 1 (CHRM1) small molecule antagonists, cell-based qHTS assay (AID 1963588); further: nearly all actives have a fitted effect of over 40% in size; further: potency means the concentration at half of the fitted maximal effect
# Summary of the method: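 Compounds were tested at 15 concentrations in three independent runs. Dye-loaded CHRM1-CHO cells were exposed 5 min at room temperature before stimulation by acetylcholine added at 50nM. Intracellular calcium was read kinetically on FDSS for 3 min.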
# [13] = biological target: Muscarinic acetylcholine receptor M1 (Homo sapiens) (UniProt P11229); assay: Cholinergic receptor muscarinic 1 (CHRM1) small molecule agonists, cell-based qHTS assay (AID 1963589); further: nearly all actives have a fitted effect of over 35% in size
# Summary of the method: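 Cells were plated and incubated 18 h at 37 C/5% CO2, loaded with calcium dye for 1 h at 37 C, then treated with compounds in DMSO. Fluorescence was recorded kinetically at 1 sec intervals.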
# [14] = cAMP Responsive Elements (CRE) small molecule antagonists, cell-based qHTS assay (AID 1963591; active means well fitted inhibition curve with a large enough effect in the signal ratio in the repeat runs, not every such curve was filed as active; the % refers to the signal ratio)
# Summary of the method: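 Cells (CRE-bla HEK 293T, DMEM with 10% dialyzed FBS and 25 mM HEPES) are seeded and incubated 18 h. Compounds are added with NKH477 agonist at 0.25 uM final for 3 h, then FRET substrate for 2 h.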
# [15] = biological target: Beta-2 adrenergic receptor (Homo sapiens) (UniProt P07550); assay: Adrenergic beta2 receptor (ADRB2) small molecule antagonists, cell-based qHTS assay (AID 1963592); further: nearly all actives have a fitted effect of over 50% in size; further: potency means the concentration at half of the fitted maximal effect
# Summary of the method: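 Assay format: CHO-ADRB2 cells, 18-20hr seeding at 37C/5% CO2, then compound plus 1nM isoproterenol agonist mix for 0.5hr RT. Homogeneous time-resolved fluorescence cAMP detection after 1hr, expressed as 665/615 nm ratio.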
# [16] = biological target: D(2) dopamine receptor (Homo sapiens) (UniProt P14416); assay: Dopamine D2 receptor (DRD2) small molecule agonists, cell-based qHTS assay (AID 1963594); further: nearly all actives have a fitted effect of over 35% in size
# Summary of the method: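 HEK293 cells stably expressing DRD2 were cultured 24 h at 37 C, then given Ro20-1724 (0.1 mM final) and compounds for 10 min at room temperature. NKH477 (200nM) was then added for 30 min. cAMP was read by HTRF.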
# [17] = biological target: Beta-2 adrenergic receptor (Homo sapiens) (UniProt P07550); assay: Adrenergic beta2 receptor (ADRB2) small molecule agonists, cell-based qHTS assay (AID 1963593);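 further: CHO cells stably overexpressing human ADRB2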
# Summary of the method: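 CHO cells stably over-expressing ADRB2 were plated overnight at 37C, then dosed with compounds plus a stimulation mix containing 100uM IBMX and 25uM Ro-20-1724 for 0.5hr at room temperature. cAMP was measured by HTRF competition, 1hr.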
# [18] = biological target: D(2) dopamine receptor (Homo sapiens) (UniProt P14416); assay: Dopamine D2 receptor (DRD2) small molecule antagonists, cell-based qHTS assay (AID 1963595; active means well fitted inhibition curve with a large enough effect in the signal ratio in the repeat runs, with a control signal flat; the % refers to the signal ratio)
# Summary of the method: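 In this cell-based antagonist screen, compounds act for 10 min at room temperature before a 30 min challenge with 12 nM quinpirole and 200 nM NKH477. cAMP is quantified by HTRF competition in DRD2-HEK293 cells containing 0.1 mM Ro20-1724.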
# [19] = cAMP Responsive Elements (CRE) small molecule agonists, cell-based qHTS assay (AID 1963590)
# Summary of the method: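 Cells carrying a CRE-driven beta-lactamase reporter (HEK 293T) are seeded, incubated overnight (18 h), and treated with test compounds for 3 h at 37 C; reporter activity is then detected with a FRET substrate after 2 h at room temperature.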
# Beta-2 adrenergic receptor (Homo sapiens), sequence (P07550 whole entry, looked up): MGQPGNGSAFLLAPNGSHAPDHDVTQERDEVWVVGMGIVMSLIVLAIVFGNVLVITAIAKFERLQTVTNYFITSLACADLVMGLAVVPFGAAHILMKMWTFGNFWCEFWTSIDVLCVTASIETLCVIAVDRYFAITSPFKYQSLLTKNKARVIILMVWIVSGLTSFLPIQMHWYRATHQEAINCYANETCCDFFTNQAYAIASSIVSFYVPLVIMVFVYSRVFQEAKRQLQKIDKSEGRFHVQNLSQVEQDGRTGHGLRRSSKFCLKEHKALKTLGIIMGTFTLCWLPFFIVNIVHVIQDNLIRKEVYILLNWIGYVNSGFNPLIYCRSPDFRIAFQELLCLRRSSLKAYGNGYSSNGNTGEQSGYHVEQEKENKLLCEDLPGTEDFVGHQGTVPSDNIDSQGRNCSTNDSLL
# D(2) dopamine receptor (Homo sapiens), sequence (P14416 whole entry, looked up): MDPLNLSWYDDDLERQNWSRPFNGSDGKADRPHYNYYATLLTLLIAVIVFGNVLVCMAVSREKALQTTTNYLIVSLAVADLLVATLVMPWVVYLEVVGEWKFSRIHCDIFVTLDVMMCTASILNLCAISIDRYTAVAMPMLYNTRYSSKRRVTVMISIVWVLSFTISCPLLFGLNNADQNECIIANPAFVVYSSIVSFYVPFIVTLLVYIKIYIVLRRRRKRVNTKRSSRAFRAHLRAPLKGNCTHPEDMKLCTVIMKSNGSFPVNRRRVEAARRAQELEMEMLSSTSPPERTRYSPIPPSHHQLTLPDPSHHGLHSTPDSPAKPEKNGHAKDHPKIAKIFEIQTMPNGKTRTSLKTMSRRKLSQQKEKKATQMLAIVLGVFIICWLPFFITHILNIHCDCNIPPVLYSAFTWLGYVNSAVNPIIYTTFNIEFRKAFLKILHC
# 5-hydroxytryptamine receptor 2A (Homo sapiens), sequence (P28223 whole entry, looked up): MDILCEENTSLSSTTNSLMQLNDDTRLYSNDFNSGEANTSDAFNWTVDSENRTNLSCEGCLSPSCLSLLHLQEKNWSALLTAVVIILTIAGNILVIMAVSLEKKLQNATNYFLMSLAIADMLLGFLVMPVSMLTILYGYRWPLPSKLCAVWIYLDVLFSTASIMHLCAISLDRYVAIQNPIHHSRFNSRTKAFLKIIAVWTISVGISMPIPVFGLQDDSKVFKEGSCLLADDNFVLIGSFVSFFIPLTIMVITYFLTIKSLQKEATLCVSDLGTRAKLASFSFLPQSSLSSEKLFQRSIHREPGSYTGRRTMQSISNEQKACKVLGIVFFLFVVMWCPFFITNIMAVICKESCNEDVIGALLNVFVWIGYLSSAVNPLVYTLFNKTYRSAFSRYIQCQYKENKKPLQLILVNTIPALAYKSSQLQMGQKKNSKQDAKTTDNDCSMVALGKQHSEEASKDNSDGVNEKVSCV
# KiSS-1 receptor (Homo sapiens), sequence (Q969F8 whole entry, looked up): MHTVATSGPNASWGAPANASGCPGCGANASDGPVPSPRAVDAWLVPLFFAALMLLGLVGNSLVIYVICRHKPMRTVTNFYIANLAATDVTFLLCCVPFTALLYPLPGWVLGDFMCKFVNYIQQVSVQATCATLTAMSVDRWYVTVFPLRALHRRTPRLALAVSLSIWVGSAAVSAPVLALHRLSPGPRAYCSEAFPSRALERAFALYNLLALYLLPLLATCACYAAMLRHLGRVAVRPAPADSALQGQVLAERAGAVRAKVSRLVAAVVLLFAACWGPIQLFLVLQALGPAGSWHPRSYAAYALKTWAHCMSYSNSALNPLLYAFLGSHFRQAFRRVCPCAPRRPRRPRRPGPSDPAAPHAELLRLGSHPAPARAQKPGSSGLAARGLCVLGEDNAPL
# Gonadotropin-releasing hormone receptor (Homo sapiens), sequence (P30968 whole entry, looked up): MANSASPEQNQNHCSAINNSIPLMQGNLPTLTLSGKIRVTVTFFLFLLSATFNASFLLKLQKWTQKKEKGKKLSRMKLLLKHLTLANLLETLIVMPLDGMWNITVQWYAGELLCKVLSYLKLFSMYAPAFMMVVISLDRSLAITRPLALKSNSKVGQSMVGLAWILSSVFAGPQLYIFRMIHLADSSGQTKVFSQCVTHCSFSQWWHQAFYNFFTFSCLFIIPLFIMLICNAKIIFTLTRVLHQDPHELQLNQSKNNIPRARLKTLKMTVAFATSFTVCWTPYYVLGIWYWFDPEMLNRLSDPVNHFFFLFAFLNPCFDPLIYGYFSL
# Muscarinic acetylcholine receptor M1 (Homo sapiens), sequence (P11229 whole entry, looked up): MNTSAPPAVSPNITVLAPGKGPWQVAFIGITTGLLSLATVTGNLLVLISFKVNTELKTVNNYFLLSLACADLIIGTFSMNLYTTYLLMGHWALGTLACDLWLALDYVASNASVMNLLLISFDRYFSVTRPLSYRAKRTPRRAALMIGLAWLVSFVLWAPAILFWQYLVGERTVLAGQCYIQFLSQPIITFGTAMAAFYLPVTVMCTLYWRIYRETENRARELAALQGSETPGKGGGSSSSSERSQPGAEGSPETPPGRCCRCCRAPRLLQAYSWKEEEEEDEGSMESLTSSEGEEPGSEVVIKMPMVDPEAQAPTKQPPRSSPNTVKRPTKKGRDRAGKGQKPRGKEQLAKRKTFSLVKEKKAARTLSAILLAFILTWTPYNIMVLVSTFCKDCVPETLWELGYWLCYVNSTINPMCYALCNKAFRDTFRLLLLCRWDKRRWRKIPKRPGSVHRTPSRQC
Compound,Potency [1],Potency [2],Potency [3],outcome [4],Potency [5],Potency [6],Potency [7],Potency [8],Potency [9],Potency [10],Potency [11],Potency [12],Potency [13],Potency [14],Potency [15],Potency [16],Potency [17],Potency [18],Potency [19]
CCOC(=O)C(=O)CCc1ccccc1,inactive,inactive,inactive,inactive,inactive,inactive,inactive,inactive,inactive,inactive,inactive,inactive,inactive,inactive,inactive,inactive,–,–,–
CCOC(=O)C1=NOC(c2ccccc2)(c2ccccc2)C1,inactive,inactive,inactive,inactive,inactive,inactive,inactive,inactive,inactive,inactive,inactive,–,inactive,–,inactive,inactive,inactive,inactive,–
C=CC(C)(CCC=C(C)C)OC(=O)C(C)C (configuration not stated),inactive,inactive,inactive,inactive,inactive,inactive,inactive,inactive,inactive,inactive,inactive,–,inactive,inactive,inactive,–,–,inactive,inactive
O=C(O)CCNC(=O)c1ccccc1,inactive,inactive,inactive,inactive,inactive,inactive,inactive,inactive,inactive,–,–,–,–,inactive,inactive,inactive,inactive,–,inactive
COc1ccccc1N1CCN(CCCNc2cc(=O)n(C)c(=O)n2C)CC1,inactive,inactive,inactive,inactive,inactive,inactive,inactive,inactive,inactive,inactive,inactive,10.3 µM (active),inactive,inactive,13.3 µM (active),–,–,inactive,inactive
CCN(CC)C(=O)N(CC)CC,inactive,inactive,inactive,inactive,inactive,inactive,inactive,inactive,inactive,inactive,inactive,–,inactive,inactive,inactive,inactive,–,inactive,inactive
CC1OCCC1=O (configuration not stated),inactive,inactive,inactive,inactive,inactive,inactive,inactive,inactive,inactive,inactive,inactive,inactive,inactive,inactive,inactive,–,–,inactive,–
